This note sets out measurements from PubChem BioAssay AID602396 (The Scripps Research Institute Molecular Screening Center, 2012).

Hit rate of the full screen: of about 360,000 compounds, about 460 (0.13%) were called active. The full list was thinned out, with actives kept by preference. Values without a mark were called inactive.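 How the source made its calls: active means inhibition above the mean inhibition of all tested compounds plus 3 SD (cut at about 73% in these data); inactive means the rest.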

For the test, the target named is Nuclear receptor subfamily 5 group A member 2 (Homo sapiens) (UniProt O00482). Put plainly: reduction of NR5A2-driven StAR reporter activity – cell-based, luminescence, HEK293T, StAR-luciferase reporter, primary screen (AID 602396).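 Further: 0% = DMSO wells and 100% = reporter-only cells lacking LRH-1.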 The following applies: LRH-1 transfected, 24 h, at 3.6 µM, stronger effect = higher value.
Sequence of Nuclear receptor subfamily 5 group A member 2 (Homo sapiens) (O00482 whole entry, looked up): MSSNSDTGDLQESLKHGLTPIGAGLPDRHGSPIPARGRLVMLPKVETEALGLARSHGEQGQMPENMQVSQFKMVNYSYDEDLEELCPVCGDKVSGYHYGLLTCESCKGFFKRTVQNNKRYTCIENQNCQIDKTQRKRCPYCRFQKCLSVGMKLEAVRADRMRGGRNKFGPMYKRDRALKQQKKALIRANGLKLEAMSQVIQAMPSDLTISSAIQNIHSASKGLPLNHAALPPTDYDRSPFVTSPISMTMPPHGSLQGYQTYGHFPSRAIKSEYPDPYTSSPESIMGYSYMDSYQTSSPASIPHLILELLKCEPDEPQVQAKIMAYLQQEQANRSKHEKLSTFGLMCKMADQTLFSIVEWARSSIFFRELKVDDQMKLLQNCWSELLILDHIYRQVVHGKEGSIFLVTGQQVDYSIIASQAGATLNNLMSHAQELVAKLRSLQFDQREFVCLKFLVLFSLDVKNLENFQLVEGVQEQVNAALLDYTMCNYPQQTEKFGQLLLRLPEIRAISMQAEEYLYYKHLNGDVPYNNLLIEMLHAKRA
Turning to `CC(=O)OC1C2(CC3N4C(=O)C5(CO)SSC4(CC31O)C(=O)N5C)OC(C)C(C)(C)C2=O` (stereo not given), the inhibition (usually the change of the read-out against control, counted positive when it falls) is 97.6% (active).
On to `CC1CCCN1CCC(C(N)=O)(c1ccccc1)c1ccccc1` (stereo not given), for which the inhibition is -19.5%.
In the case of `NCCc1ccc(S(=O)(=O)F)cc1` it was 12.1%.
In the case of `Cc1cc(OCc2cc(C(=O)O)oc2C)c2c3c(c(=O)oc2c1)CCCC3` it was 15.5%; in that of `CC1=CC(=Cc2sc3ccccc3[n+]2C)C=C(C)O1`, 80.7% (active); in that of `CCN(N=Nc1nonc1OC)c1nonc1OC`, 3.32%.
In the case of `CCNc1nc2[nH]c(=O)c3c(c2s1)OC(N)=C(C#N)C3c1cccs1` (stereo not given) it was -2.41%; in that of `COc1ccccc1N=C1SCCCN1C`, 11.8%; in that of `CCC(C)n1c(O)c(/C=N/Nc2nc3c(c(=O)n(C)c(=O)n3C)n2C)c(=O)[nH]c1=S` (stereo not given), -7.02%.
Turning to `NCC(O)c1ccc(O)cc1` (stereo not given), the inhibition is -5.8%.
In the case of `CCOC(=O)C(O)(c1ccc(NC(=O)c2ccco2)c(OC)c1)C(F)(F)F` (stereo not given) it was 15%; in that of `COC1C(O)C(C)OC(OC2CCC3(C=O)C(CCC4C3CCC3(C)C(C5=CC(=O)OC5)CCC43O)C2)C1O` (stereo not given), 104% (active).
For the compound `Cc1ccc(-c2nc3ccccc3c(=O)n2-c2ccc(Br)cn2)cc1`, the inhibition was -1.48%.
In the case of `CN(C)C(=O)Oc1ccc(NC(=O)N2CCOCC2)cc1` it was 10.7%.
As to `CN(C)C(=O)NC(O)C(Cl)(Cl)Cl` (stereo not given), the inhibition is -10.3%.
In the case of `O=[N+]([O-])c1ccc(C2C3C(c4ccccc4)=NC4(CCCCC4)N32)cc1` (stereo not given) it was 22.7%; in that of `CCCCCCCCCCCCn1ccc(=N)cc1`, 84.1% (active).
Regarding `Cc1ccc2c(c1)C1CN(C)CCC1N2C(=O)Cn1nnc(-c2ccccc2F)n1` (stereo not given), the inhibition was -20.9%.
In the case of `CCOc1ccc(-c2cc(C)[n+](CCN(CC)CC)c(-c3ccc(OCC)cc3)c2)cc1` it was 86.7% (active); in that of `CN(C)c1ccc(/C=C2\CC3C4CC=C5CC(O)CCC5(C)C4CCC3(C)C2=O)cc1` (stereo not given), 10.7%.
In the case of `CN(C)CC1CCCCC1=O` (stereo not given) it was 15.8%; in that of `COc1ccc(C(=O)CC2C(=O)N(C)C(=O)N(C)C2=O)cc1`, -5.13%; in that of `Clc1cccc(Cl)c1Cl`, 2.81%.
As to `COCCNC(=O)CN1C2CCC1CC(O)(c1cccnc1)C2` (stereo not given), the inhibition is 17.3%.
As for `COc1ccc(NC(=O)N2Cc3ccccc3-n3nncc3C2)cc1`, the inhibition is -12.7%.
In the case of `C[C@]12CC[C@H](O)C[C@H]1CC[C@@H]1C2CC[C@]2(C)[C@@H](C3=CC(=O)OC3)[C@@H](O)C[C@]12O` (stereo not given in full) it was 88.6% (active).
As for `COC(=O)C1=C(c2ccc(F)cc2F)C[C@@H]2CC[C@H]1N2C(=O)NC1CC1`, the inhibition is 20.8%.
On to `COc1ccc(-c2nn(CCC#N)cc2C(=O)Nc2ccc(C(C)=O)cc2)cc1`, for which the inhibition is 17.1%.
In the case of `O=C1C2(Cl)C3(Cl)C4(Cl)C(Cl)(Cl)C5(Cl)C3(Cl)C1(Cl)C5(Cl)C24Cl` (stereo not given) it was 0.27%.
In the case of `CC(=O)N1CN2CN(C(C)=O)CC(C(=O)c3ccc(Br)cc3)(C2)C1` it was -11.4%.
In the case of `CCOP(=S)(OCC)SCOC(=O)NCC(=O)OC` it was -13.1%; in that of `CC(C)n1c(=O)c(C=Nc2ccc(Br)cc2)c(O)n(Cc2ccco2)c1=O`, 5.59%; in that of `CCC(C)(O)C(=O)OC1C(=O)OC2CC3C(C)=CC(=O)C(O)C3(C)C3C4(O)OCC23C1C(C)C4O` (stereo not given), 98.4% (active).
`CCOC(=O)CNC(=O)N1Cc2cc(N3CCCCC3)ccc2-n2nncc2C1`: the inhibition was 6.84%.
Regarding `COC(=O)C1=C(c2ccccc2)C[C@@H]2CC[C@H]1N2C(=O)N1CCCCC1`, the inhibition is 8.33%.
